Screening results deposited in PubChem BioAssay by Broad Institute.
Only some compounds are listed: those with a hit (about 2.6% of all), similar ones and a draw of the others.
p53 PUMA act: mutant p53 pathway re-activators, primary screen, cell-based, SW480, luciferase, single point, HTS; actives 1.5% (n = 28,000); activation, % at 9.98 µM; SW480 PUMA-promoter luciferase, p53 mutant reactivation; AID 624151, 2012; in the data active = activation above about 52%
Myc binder: binders of human c-Myc, primary screen, biochemical, small molecule microarray, anti-His fluorescence; Myc proto-oncogene protein (Homo sapiens), P01106; His-c-Myc binding; calls only; actives 1.5% (n = 17,000); AID 624141, 2012;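 active = spot fluorescence over background with P-value below 7% in all four replicate spots, showing protein binding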
NFkB SMM: binders of NF-kB p50 subunit, primary screen, biochemical, small molecule microarray, anti-His fluorescence | actives 1.3% (n = 17,000) | calls only | Nuclear factor NF-kappa-B p105 subunit (Homo sapiens), P19838 | anti-His fluorescence binding | AID 624139, 2012;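 active = spot fluorescence over background significantly raised, with a chance value under 7% in all four replicate spots of the compound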;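 note: probe protein is his-tagged human p50 processed subunit at 1 µg/ml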
STAT3 SMM: STAT3 binders, primary screen, biochemical, small molecule microarray, single point, set 2. His-STAT3 binding, anti-His fluorescence. calls only. actives 0.2% (n = 17,000);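 active = compounds whose four printed spots each show fluorescence over background unusually high for their array block, chance value under 7%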
mut p53 SMM: binders of human mutant p53, primary screen, biochemical, small molecule microarray, anti-GST fluorescence; actives 0.4% (n = 17,000); mutant tumor protein p53 (GST-tagged), Homo sapiens; small molecule microarray binding; calls only;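 active = compounds whose four printed spots each glow above background more than chance allows, each with a p-value under 7%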
Each line names hits and unclear results; the compound was inactive in the other large screens.

CC1(C)O[C@H]2CC(=O)OC[C@@]23[C@H]1CC(=O)[C@@]1(C)C2=CC(=O)O[C@@H](c4ccoc4)[C@]2(C)CC[C@@H]13	Myc binder active, NFkB SMM active
O=C(CSc1nc(-c2ccccc2)c(-c2ccccc2)[nH]1)Nc1ccc(F)cc1	none (no result: Myc binder, NFkB SMM, STAT3 SMM, mut p53 SMM)
O=c1cc(-c2ccccc2)oc2cc(O)ccc12	p53 PUMA act 77
COc1ccc(Cl)cc1NC(=O)COc1ccccc1[N+](=O)[O-]	none
CCC(=O)Nc1ccc(Cl)c(NC(=O)COc2ccccc2C)c1	p53 PUMA act 107 (no result: Myc binder, NFkB SMM, STAT3 SMM, mut p53 SMM)
C=CCOC(=O)[C@H]1[C@@H]2C(=O)O[C@@H](c3ccccc3)[C@@H](c3ccccc3)N2[C@@H](c2ccc(OCCOC(=O)[C@@H]3C[C@@H]4C(=O)N[C@@H](Cc5ccccc5)C(=O)N4[C@@H]3c3cccc(OCCO)c3)cc2)[C@]12C(=O)Nc1ccccc12	NFkB SMM active (no result: p53 PUMA act)
CC1=C([C@H](O)CCc2ccccc2)[C@H](CO)n2c(=O)n(-c3ccccc3)c(=O)n2C1	none (no result: p53 PUMA act)
COc1cc(OC)c(NC(=O)CN2C(=O)c3ccccc3C2=O)cc1Cl	none
CCC(=O)Nc1ccc(Cl)c(NC(=O)COc2ccc(Br)cc2)c1	none (no result: Myc binder, NFkB SMM, STAT3 SMM, mut p53 SMM)
O=C1c2ccccc2C2CC(c3cc(Cl)ccc3Cl)=NN12 (configuration not stated)	p53 PUMA act 79 (no result: Myc binder, NFkB SMM, STAT3 SMM, mut p53 SMM)
CC(=O)c1ccc(NC(=O)Cn2cnc3c(sc4nc5c(cc43)COC(C)(C)C5)c2=O)cc1	p53 PUMA act 73
C[C@H](CO)N1C[C@H](C)[C@H](CN(C)S(=O)(=O)c2cccs2)OCCCC[C@H](C)Oc2ccc(NC(=O)c3ccncc3)cc2C1=O	NFkB SMM active
CS(=O)(=O)N(CC(=O)Nc1c(F)cccc1F)c1cc(Cl)c(Cl)cc1Cl	none (no result: Myc binder, NFkB SMM, STAT3 SMM, mut p53 SMM)
COc1ccc(NC(=O)Cc2c(OC)ccc3cc(Br)ccc23)c(OC)c1	none (no result: Myc binder, NFkB SMM, STAT3 SMM, mut p53 SMM)
COc1ccc2ncc3c(c2c1)-c1cc(Cl)ccc1OC3	p53 PUMA act 69 (no result: Myc binder, NFkB SMM, STAT3 SMM, mut p53 SMM)
Cc1cc(OCC(=O)Nc2ccccc2CO)cc(C)c1Br	none (no result: Myc binder, NFkB SMM, STAT3 SMM, mut p53 SMM)
COc1ccc(-c2nc3ccccc3s2)cc1NC(=O)COc1cccc(C)c1	p53 PUMA act 66 (no result: Myc binder, NFkB SMM, STAT3 SMM, mut p53 SMM)
CCOC(=O)c1c(NC(=S)NC(=O)c2ccc(OC)c([N+](=O)[O-])c2)sc2c1CCC2	Myc binder active
Cc1ccccc1-c1nnc(SCC(=O)Nc2cccc(Br)c2)n1C	none
Cc1cc(C)cc(OCC(=O)Nc2cccc(-c3nnc(-c4ccco4)o3)c2)c1	none (no result: Myc binder, NFkB SMM, STAT3 SMM, mut p53 SMM)
CC(=O)c1ccc(NC(=O)CCCC(=O)O)cc1	none (no result: Myc binder, NFkB SMM, STAT3 SMM, mut p53 SMM)
CCc1ccc(OCC(=O)Nc2ccc(-c3nc4ccccc4o3)c(O)c2)cc1	p53 PUMA act 59 (no result: Myc binder, NFkB SMM, STAT3 SMM, mut p53 SMM)
Cc1noc(C)c1S(=O)(=O)N(C)C[C@@H]1OCCCC[C@@H](C)Oc2ccc(N(C)C)cc2C(=O)N([C@@H](C)CO)C[C@@H]1C	none
Cc1ccc(-c2nc3ccccc3s2)cc1NC(=O)COc1ccccc1	p53 PUMA act 54
C[C@H]1CCCCO[C@@H](CN(C)C)[C@@H](C)CN([C@@H](C)CO)C(=O)c2cc(NC(=O)c3ccncc3)ccc2O1	none
CC(C)=CCc1c(O)cc(O)c2c1OC(c1ccccc1)CC2=O (configuration not stated)	none
Cc1nc([N+](=O)[O-])c(Sc2nc3ccccc3[nH]2)n1Cc1ccccc1	p53 PUMA act 66
C[C@]12CCC(=O)C=C1CC[C@@H]1C2CC[C@@]2(C)C1CC[C@@H]2C(=O)CO (some centres not stated)	mut p53 SMM active
Cc1cc2nc(Sc3c([N+](=O)[O-])nc(C)n3Cc3ccccc3)[nH]c2cc1C	p53 PUMA act 77 (no result: Myc binder, NFkB SMM, STAT3 SMM, mut p53 SMM)
CCc1ccc(OCC(=O)Nc2cc(OC)ccc2OC)c(Br)c1	p53 PUMA act 58 (no result: Myc binder, NFkB SMM, STAT3 SMM, mut p53 SMM)
CC1CCc2c(sc(NC(=O)c3nc4ncccn4n3)c2C(N)=O)C1 (configuration not stated)	p53 PUMA act 59 (no result: Myc binder, NFkB SMM, STAT3 SMM, mut p53 SMM)
